Reference: the supplement of paper PMC6555819

Key:
Test in all cases: PBM binding z-score (relative to random genomic background probes); higher = stronger binding; sequences stand for … in GC…GCGATTGACAGCGTAGAATGAAGG
[1] = test system: RARb homodimer (NR concentration 270 nM)
In short: (§1)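 Regression normalization was applied to scanned fluorescence from custom Agilent 4×180K protein-binding microarrays. Before scanning, arrays were incubated 1 h with ligand-free nuclear receptor dimers, and binding was detected with antibodies against each partner (one per run). Binding z-scores use the random background probes as reference.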

[2] = test system: RARg:RXRa (NR concentration 270 nM, RXRa partner concentration 90 nM)
In short: as §1

[3] = test system: RARg homodimer (NR concentration 270 nM)
In short: as §1

[4] = test system: RXRa DBDmut IVT, anti-RXR (DBD mutation: RXRa K156A/R161A, NR concentration 90 nM)
In short: as §1

[5] = test system: RXRa homodimer (NR concentration 180 nM)
In short: as §1

[6] = test system: THRa:RXRa (NR concentration 90 nM, RXRa partner concentration 90 nM)
In short: as §1

[7] = test system: THRa homodimer (NR concentration 90 nM)
In short: as §1

[8] = test system: VDR:RXRa (NR concentration 270 nM, RXRa partner concentration 90 nM)
In short: as §1

[9] = test system: VDR homodimer (NR concentration 270 nM)
In short: as §1

Row | Sequence | PBM binding z-score [1] | PBM binding z-score [2] | PBM binding z-score [3] | PBM binding z-score [4] | PBM binding z-score [5] | PBM binding z-score [6] | PBM binding z-score [7] | PBM binding z-score [8] | PBM binding z-score [9]
1 | TAGCCTAGGTCATTCAGGGGCCGGTATAGAAAGC | 2.86 | 5.32 | 4.21 | 1.88 | 3.01 | 3.42 | 0.635 | 2.63 | 1.53
2 | TATACACGGTCAAAGGCCAGAGTACGAATGTCGA | 2.33 | 2.53 | 2.87 | 0.0328 | 1.45 | 0.581 | -0.253 | 0.598 | 0.761
3 | ACTAGTCGGTCAGCTGAGGTCACACACAATTCGG | 4.94 | 4.99 | 5.76 | 1.43 | 4.35 | 5.27 | 5.28 | 5.12 | 3.97
4 | CGTCCAAGGTCATAGGAGGTCAGTGCAGACAGAT | 4.94 | 6.63 | 6.9 | 4 | 6.32 | 5.34 | 2.96 | 6.74 | 4.88
5 | GCTGCTAGGTCAACTGATGGACAGCTAAAGCTCG | 3.12 | 4.45 | 5.36 | 1.28 | 2.94 | 2.72 | 0.89 | 1.27 | -0.122
6 | CTACCAAGGTGAACAAGGTCGGTGATTACTATTC | 1.6 | 1.22 | 1.42 | 0.135 | 1.23 | 2.66 | 1.27 | 4.17 | 0.361
7 | CCAGAGAGGTGAAAGGTAACTCAGTCTGGTACGC | 1.42 | 2.57 | 1.44 | 0.39 | 3.56 | 2.1 | 0.391 | 1.64 | 0.0875
8 | ATATGTAGGTTATCGGGTCAGTCAGTTTGCGCAT | 2.84 | 2.76 | 2.42 | 1.01 | 2.44 | 2.68 | 2.08 | 4.27 | 2.46
9 | ATCTCTAGGTAACATGTTCAGTGAAAGAGAGGAC | 0.187 | 0.668 | 0.705 | 0.0522 | 0.565 | 1.04 | 0.541 | 0.0615 | -0.0529
10 | TGCCAAAGTTCAAAGGTAACGTAAGTATCCACAC | 3.8 | 6.37 | 6.18 | 4.65 | 7.16 | 3.44 | -0.0439 | 4.97 | 5.01
11 | CCTACTGGCCCATCAGGTCATTGATATCAACGTT | 2.36 | 1.72 | 1.54 | 0.0636 | 1.13 | 3.29 | 3.04 | 1.78 | 1.9
12 | ATCGAAAGGTCGACGAGGTTAGTATACACCGTTT | 3.1 | 4.27 | 4.18 | 1.45 | 4.55 | 3.37 | 0.478 | 6.41 | 2.31
13 | TTACCAAGGTGACGGTCGTTGATCCCTCTGTAGA | 1.18 | 0.607 | 0.608 | -0.779 | 0.836 | 2.01 | 0.865 | 0.0426 | -0.245
14 | CAAACTAGGTAAAGGTCAAAGTCGGTTTGTGCCA | 4.92 | 6.24 | 5.71 | 2.3 | 6.98 | 3.87 | 1.05 | 5.38 | 2.8
15 | TCGAGTAGGTTACCAATGGGGCTTTCAGCTTTCT | 0.0343 | 0.0207 | 0.23 | 0.35 | 0.16 | -0.122 | -0.536 | -0.42 | -0.784
16 | AGAATGAGGTTAGGATCAGGGAAACAGAATACAT | 1.09 | 1.15 | 0.965 | 0.213 | 1.37 | 2.13 | 0.948 | 0.51 | 0.389
17 | GCTAGTTGGTCAGTAAAAGGTCACCCACCGGTCG | 5.12 | 5.56 | 4.94 | -0.12 | 5.13 | 3.42 | 1.89 | 3.44 | 1.26
18 | CCTTACGGGTCACTGACAGGTTATATCATTTGGA | 3.45 | 5.75 | 4.58 | 1.64 | 5.22 | 2.96 | 0.162 | 3.81 | 1.32
19 | AGAATAAGGTTAAGATCAGGGAAACAGAATACAT | 1.25 | 2.16 | 1.8 | 0.838 | 2.38 | 2.66 | 1.26 | 1.14 | 0.515
20 | TCTCGGAGGACACGAAATGTCAGAGCTCGACATC | 1.04 | 0.897 | 1.7 | 0.78 | 0.302 | 1.54 | 0.334 | 0.0899 | -0.342
21 | CCTTACGGGTCACACCAGGTTATAGCATCGGAGT | 3.26 | 4.99 | 4.64 | 1.32 | 5.18 | 5.22 | 0.963 | 4.89 | 1.61
22 | ACTAGCAGGGCAAGTTTGGGTCACTCAAACAAAG | 2.59 | 3.35 | 2.64 | 0.437 | 1.38 | 3.17 | 1.08 | 1.32 | 0.258
23 | ACAGACAAGTGATGAAGGTAACTCAGGCTATCAT | 0.0016 | -0.0454 | 0.277 | -0.483 | 0.153 | 0.639 | -0.0791 | -0.0224 | -0.536
24 | ACTATTAGTTCACTTAGGGCAACCGATACGACGC | 1.93 | 2.02 | 2.25 | 2.72 | 1.04 | 3.1 | 0.596 | 2.52 | 2.32
25 | CCTGCTGGGTCATGGTCAGCTAATCTACAGTATG | 2.6 | 3.56 | 3.65 | 0.81 | 2.88 | 2.04 | 0.0617 | 1.28 | -0.0341
26 | ATCGAAAGGTCGAGGTGAGAATAGAGAAAGGGAA | 2.77 | 4.3 | 4.7 | 0.437 | 4.86 | 2.73 | 0.58 | 2.37 | -0.0619

Row | Sequence | PBM binding z-score [1] | PBM binding z-score [2] | PBM binding z-score [3] | PBM binding z-score [4] | PBM binding z-score [5] | PBM binding z-score [6] | PBM binding z-score [7] | PBM binding z-score [8] | PBM binding z-score [9]
27 | CGAACCAGGTCAGAACAGGACAGTGAAGGATGAT | 2.14 | 2.84 | 3.33 | 0.868 | 2.06 | 3.69 | 0.812 | 1.44 | 0.276
28 | GCGACTGGGGCAAGGCAGGTTACCATAAGGTTGG | 1.16 | 0.436 | 0.635 | -1.16 | 0.144 | 2.41 | 0.0224 | -0.166 | -0.42
29 | GCAGCTAGGTCAGGTTGGTCAGCTAACGGGTACG | 2.83 | 2.31 | 3.77 | 0.319 | 1.04 | 1.57 | 0.4 | 0.358 | 0.351
30 | GCTAGCAGGCCATTTGGGTCACTTAATGACGGGC | 1.82 | 0.913 | 1.22 | -0.0616 | 0.684 | 1.79 | 0.181 | 0.902 | 0.405
31 | ATCTCTAGGTAAAAGTTCATTGAATCCCGAGGAT | 2.65 | 2.61 | 2.06 | 1.89 | 2.82 | 1.87 | 0.281 | 2.82 | 3.33
32 | GCTGCTAGGTCAGGTTGGTAAGCTAACGGGTACG | 2.26 | 2.6 | 3.55 | 0.418 | 1.02 | 1.7 | 0.477 | 0.241 | 0.193
33 | TCAAATAGGTAAACAGGTGAAAGTCCGTAAGTTA | 0.737 | 0.645 | 0.221 | 1.46 | 1.15 | 0.783 | 0.141 | 1.18 | 0.236
34 | GCATATAGGAAATACAAGGTGAAAGTCCGATTGT | 0.623 | 0.263 | 0.484 | 0.294 | 0.281 | 1.94 | 0.81 | -0.189 | -0.126
35 | CCAGACAGGTGAGAAGGTAACTCCGCCTCGATTA | 0.57 | 0.45 | 0.417 | -0.0199 | 0.0477 | 0.0136 | 0.252 | -0.335 | -0.0348
36 | GCGACTGGGGCAAAGCAGGTTGCCATAAGGTTGG | 0.156 | 0.0303 | 0.101 | -0.48 | -0.0833 | 1.59 | -0.471 | -0.612 | -0.513
37 | ACTATTAGTTGACTTAGGGCTACCGATACGACGC | -0.0045 | 0.457 | 0.61 | 0.644 | 0.257 | 1.21 | 0.349 | -0.0525 | 0.385
38 | CGTCAAAGTTCAAGGTAACGCAACAGAAAGCAGC | 3.59 | 5.16 | 6.13 | 4.31 | 4.24 | 2.97 | 1 | 3.67 | 3.74
39 | TCTTGTAGATCCAAGGTTAAGAAAGCCGAAGCCT | 0.743 | 0.336 | 0.0629 | 0.928 | 1.13 | 1.27 | 0.204 | 0.448 | 0.0451
40 | CCTCCTGGGCCAAGGTCATTGATCAGTCAAAGCA | 3.38 | 3.6 | 3.13 | 0.822 | 3.1 | 3.43 | 2.34 | 2.91 | 3.08
41 | ATCTCTAGGTTAAGTTCAGTGAAAGATCGATAGA | 2.18 | 2.18 | 2.54 | 2.12 | 1.41 | 1.99 | 1.4 | 2.37 | 3.19
42 | CGTCCAAGGTCAGCAGGTCAGTGATAGCGACGTG | 5.02 | 6.25 | 7.22 | 2.59 | 5.26 | 3.84 | 2.31 | 3.91 | 1.75
43 | TCAGCCAGGTGAAGGTAACTCAGGTACGCAGTCG | 0.236 | 0.119 | -0.0268 | 0.397 | 0.607 | 1.8 | 0.391 | 0.261 | -0.347
44 | CTACCAAGGTGAACAAGGTTGTTGATTACTATTC | 1.02 | 0.783 | 0.877 | 0.73 | 0.747 | 2.05 | 0.944 | 4.05 | 0.267
45 | CCTTACGGGTCACTGACAGGTTATAACATTTGGA | 3.33 | 5.87 | 4.56 | 1.78 | 5.31 | 3.12 | 0.436 | 3.84 | 1.21
46 | CCTACTGGGCCAAAGGTCATTAATTCCAATGCTC | 4.19 | 5.3 | 4.49 | 1.34 | 6.16 | 3.01 | 0.695 | 4.22 | 2.77
47 | ACTATTAGTTGACTTAGGGCAACCAATACGACGC | 1.15 | 0.838 | 0.945 | 0.699 | 0.621 | 1.66 | 0.216 | 0.354 | 0.251
48 | ATCTCTAGGTAAAAGTTCAGTGACTCCCGAGGAT | 2.46 | 2.04 | 2.16 | 0.624 | 1.75 | 1.32 | 0.142 | 1.71 | 1.69
49 | TTACCCAGGTGAAGGTCGTTGATCCCTCTGTAGA | 1.33 | 0.65 | 0.626 | -0.428 | 1.31 | 1.91 | 0.888 | 1.05 | 1.26
50 | TCTTGTAGATCAGCAGGTTAAGAGAGCTGGCCAA | -0.156 | -0.1 | -0.407 | 0.292 | 0.367 | -0.0987 | -0.325 | 0.132 | -0.364
51 | ATCTCTAGGTAAAGATAGTTTAGTGAATGCAAAT | 0.204 | 0.354 | 0.533 | -0.0109 | 0.0812 | 0.487 | 0.117 | 0.322 | 0.358
52 | GCTGCTAGGTCAGGTTGGCCAGCTAACGGGTACG | 2.23 | 2.48 | 3.46 | -0.0229 | 0.917 | 1.46 | 0.0199 | 0.052 | 0.0457
